These results are taken from ChEMBL document CHEMBL3988442, “University of Dundee, Small-Polar-MMV Screening Library” (2021).

Each structure is given as a SMILES string. For part of these data: Results with a measured potency or affinity are listed apart.

Holding throughout (set-up): scale not given: direction of the effect not stated beside the values
Assay [1] deals with Protein translocase subunit SecA (Escherichia coli (strain K12)) (UniProt P10408). Kind of assay: Assay to Identify E. coli SecA ATPase Inhibitors. As to conditions: 30 µM. In kind it is functional.
Protein translocase subunit SecA (Escherichia coli (strain K12)), sequence (P10408 whole entry): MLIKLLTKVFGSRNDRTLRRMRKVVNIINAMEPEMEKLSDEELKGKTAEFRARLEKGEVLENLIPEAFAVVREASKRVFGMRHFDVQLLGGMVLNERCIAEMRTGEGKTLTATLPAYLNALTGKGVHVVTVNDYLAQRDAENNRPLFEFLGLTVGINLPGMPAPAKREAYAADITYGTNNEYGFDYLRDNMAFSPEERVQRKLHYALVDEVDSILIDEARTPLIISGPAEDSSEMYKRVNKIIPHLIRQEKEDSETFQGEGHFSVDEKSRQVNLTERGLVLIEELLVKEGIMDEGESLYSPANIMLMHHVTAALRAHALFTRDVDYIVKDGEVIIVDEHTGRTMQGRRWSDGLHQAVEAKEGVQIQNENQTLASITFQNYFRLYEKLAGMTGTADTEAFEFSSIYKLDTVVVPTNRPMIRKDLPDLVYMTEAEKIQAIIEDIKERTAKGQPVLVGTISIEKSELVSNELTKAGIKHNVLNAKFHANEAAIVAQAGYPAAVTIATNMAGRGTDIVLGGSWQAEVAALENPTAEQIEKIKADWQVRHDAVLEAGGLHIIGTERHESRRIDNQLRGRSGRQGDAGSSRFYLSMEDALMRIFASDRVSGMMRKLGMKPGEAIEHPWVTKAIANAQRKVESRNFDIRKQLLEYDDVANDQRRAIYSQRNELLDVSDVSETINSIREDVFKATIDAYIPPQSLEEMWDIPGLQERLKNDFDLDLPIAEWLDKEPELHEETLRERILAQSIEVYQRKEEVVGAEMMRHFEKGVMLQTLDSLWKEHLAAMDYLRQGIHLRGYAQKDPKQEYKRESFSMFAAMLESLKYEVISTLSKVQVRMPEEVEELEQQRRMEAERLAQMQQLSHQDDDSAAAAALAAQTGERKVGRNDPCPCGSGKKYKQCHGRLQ
The target in assay [2] is T1, Ubiquitin-activating enzyme e1, putative (Leishmania donovani (strain BPK282A1)) (UniProt E9BSI1).
T1 sequence (whole entry): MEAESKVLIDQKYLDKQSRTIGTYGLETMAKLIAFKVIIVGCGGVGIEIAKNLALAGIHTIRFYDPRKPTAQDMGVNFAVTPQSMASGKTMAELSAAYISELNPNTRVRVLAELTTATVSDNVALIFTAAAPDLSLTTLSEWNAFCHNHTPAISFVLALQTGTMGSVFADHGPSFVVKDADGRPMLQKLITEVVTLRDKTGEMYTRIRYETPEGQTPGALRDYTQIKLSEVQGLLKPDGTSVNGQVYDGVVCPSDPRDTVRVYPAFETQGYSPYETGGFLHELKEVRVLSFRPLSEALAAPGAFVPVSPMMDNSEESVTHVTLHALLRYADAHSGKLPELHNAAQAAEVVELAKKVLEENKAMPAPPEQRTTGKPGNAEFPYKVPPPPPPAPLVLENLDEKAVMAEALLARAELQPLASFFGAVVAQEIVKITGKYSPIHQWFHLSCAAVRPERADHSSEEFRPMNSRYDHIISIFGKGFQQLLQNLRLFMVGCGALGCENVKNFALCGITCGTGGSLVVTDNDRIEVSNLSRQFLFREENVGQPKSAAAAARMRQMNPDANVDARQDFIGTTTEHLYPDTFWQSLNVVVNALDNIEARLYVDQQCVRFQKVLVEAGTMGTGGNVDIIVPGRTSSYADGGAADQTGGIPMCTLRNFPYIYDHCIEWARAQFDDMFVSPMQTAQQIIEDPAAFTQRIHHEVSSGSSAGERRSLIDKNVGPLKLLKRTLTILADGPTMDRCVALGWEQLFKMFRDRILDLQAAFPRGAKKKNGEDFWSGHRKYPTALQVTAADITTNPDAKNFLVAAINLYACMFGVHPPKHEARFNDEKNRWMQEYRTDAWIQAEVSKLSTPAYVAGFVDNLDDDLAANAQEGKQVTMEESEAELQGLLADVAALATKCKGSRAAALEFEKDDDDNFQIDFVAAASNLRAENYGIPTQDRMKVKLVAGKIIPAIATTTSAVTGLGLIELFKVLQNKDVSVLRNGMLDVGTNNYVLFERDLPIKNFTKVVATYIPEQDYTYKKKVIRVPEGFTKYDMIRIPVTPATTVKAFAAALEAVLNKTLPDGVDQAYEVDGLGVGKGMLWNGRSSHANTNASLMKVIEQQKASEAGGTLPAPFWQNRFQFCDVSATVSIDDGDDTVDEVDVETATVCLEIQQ
Kind of assay: Leishmania donovani Ubiquitin Activating Enzyme (LdE1). Format: functional. Conditions: 30 µM.

In assay [3] the target is Sialic acid-binding Ig-like lectin 9 (Homo sapiens) (UniProt Q9Y336). The experiment in a line: Hs-Siglec9 ALPHAscreen SOP 20170721. As to conditions: 10 µM. On the technique in general: In Alpha technology, singlet oxygen from a donor bead excites a nearby acceptor bead.
Sialic acid-binding Ig-like lectin 9 (Homo sapiens), sequence (Q9Y336 whole entry): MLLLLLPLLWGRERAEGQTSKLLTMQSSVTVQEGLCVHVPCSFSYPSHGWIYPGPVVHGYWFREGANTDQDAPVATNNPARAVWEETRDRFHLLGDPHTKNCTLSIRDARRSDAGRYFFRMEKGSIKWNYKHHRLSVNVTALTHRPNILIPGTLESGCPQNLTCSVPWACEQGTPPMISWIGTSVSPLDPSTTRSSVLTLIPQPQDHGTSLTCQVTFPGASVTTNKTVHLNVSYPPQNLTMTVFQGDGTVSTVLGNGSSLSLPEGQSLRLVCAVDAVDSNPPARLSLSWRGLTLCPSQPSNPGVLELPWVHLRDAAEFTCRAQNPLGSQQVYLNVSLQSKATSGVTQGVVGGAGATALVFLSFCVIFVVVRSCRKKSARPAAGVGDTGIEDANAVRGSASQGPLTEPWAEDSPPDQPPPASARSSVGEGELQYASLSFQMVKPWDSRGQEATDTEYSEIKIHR
For another assay, the system named is Trypanosoma cruzi. Kind of assay: Trypanosoma cruzi phosphomannomutase and mannose-1-phosphate guanylyltransferase assay. Format: functional. As to conditions: 10 µM.
Assay [4] deals with T2, Arginase-2, mitochondrial (Homo sapiens) (UniProt P78540).
T2 sequence (whole entry): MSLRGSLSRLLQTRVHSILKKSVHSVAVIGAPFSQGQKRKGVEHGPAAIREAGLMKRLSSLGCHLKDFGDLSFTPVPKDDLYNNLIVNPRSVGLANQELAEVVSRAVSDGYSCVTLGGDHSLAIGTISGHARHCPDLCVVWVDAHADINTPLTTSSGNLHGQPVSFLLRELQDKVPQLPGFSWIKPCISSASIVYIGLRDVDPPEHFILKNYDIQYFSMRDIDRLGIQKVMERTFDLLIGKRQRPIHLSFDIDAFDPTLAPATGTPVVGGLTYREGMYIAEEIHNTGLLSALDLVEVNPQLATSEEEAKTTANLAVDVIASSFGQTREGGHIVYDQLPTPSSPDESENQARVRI
The experiment in a line: in vitro enzyme assay to detect the production of urea directly proportional to the activity of Arginase II. Also: in the data most compounds retested in dose-response had high values. Conditions: 33.3 µM. Format: functional.

Assay [5] deals with T3, Proteasome subunit beta (Trypanosoma cruzi) (UniProt O96673).
T3 sequence (whole entry): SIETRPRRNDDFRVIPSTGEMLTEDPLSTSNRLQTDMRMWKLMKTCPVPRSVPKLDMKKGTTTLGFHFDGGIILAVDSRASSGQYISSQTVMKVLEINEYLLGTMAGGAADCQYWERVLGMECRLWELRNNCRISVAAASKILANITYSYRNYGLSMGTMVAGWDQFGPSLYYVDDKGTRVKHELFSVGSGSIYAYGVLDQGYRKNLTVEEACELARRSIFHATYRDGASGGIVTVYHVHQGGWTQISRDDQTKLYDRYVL
The experiment in a line: Trypanosoma cruzi proteasome chymotrypsin-like activity (TcProtChymo) assay. Also: in the data most compounds retested in dose-response had high values. Format: functional. As to conditions: 9.37 µM.

The species named for another assay is Homo sapiens. The experiment in a line: To identify inhibition of the IFN signalling (Jak-Stat) pathway via expression of an eGFP reporter gene under the control of an IFN-stimulated response element (ISRE) containing MxA promoter. As to conditions: 30 µM. In kind it is functional. For orientation: In a reporter assay the amount or activity of a reporter protein is the signal.

Assay [6] has as its target T4, Tyrosyl-tRNA synthetase, putative (Trypanosoma cruzi (strain CL Brener)) (UniProt Q4DSP6).
T4 sequence (whole entry): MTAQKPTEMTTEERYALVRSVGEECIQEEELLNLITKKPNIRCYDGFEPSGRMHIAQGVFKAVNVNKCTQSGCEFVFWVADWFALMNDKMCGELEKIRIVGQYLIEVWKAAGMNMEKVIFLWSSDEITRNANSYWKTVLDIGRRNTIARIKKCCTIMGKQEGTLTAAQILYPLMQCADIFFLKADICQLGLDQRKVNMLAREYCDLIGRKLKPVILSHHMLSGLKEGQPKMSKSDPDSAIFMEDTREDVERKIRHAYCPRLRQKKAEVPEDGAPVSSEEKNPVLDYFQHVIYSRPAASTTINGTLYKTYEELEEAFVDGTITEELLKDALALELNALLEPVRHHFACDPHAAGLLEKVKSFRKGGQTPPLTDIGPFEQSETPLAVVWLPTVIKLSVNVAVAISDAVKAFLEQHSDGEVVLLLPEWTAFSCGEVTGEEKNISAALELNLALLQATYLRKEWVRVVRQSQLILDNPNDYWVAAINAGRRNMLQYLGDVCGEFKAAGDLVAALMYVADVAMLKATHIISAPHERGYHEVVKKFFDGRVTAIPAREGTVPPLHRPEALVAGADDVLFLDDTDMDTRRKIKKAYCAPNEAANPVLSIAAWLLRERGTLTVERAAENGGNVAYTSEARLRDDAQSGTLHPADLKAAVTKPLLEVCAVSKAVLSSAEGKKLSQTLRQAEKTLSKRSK
The experiment in a line: Trypanosoma cruzi tyrosyl tRNA synthetase (TcYRS) _High Tyrosine SOP. Also: in the data most compounds retested in dose-response had high values. Format: functional. Conditions: 30 µM.

The target in assay [7] is T4, Tyrosyl-tRNA synthetase, putative (Trypanosoma cruzi (strain CL Brener)). The experiment in a line: Trypanosoma cruzi tyrosyl tRNA synthetase (TcYRS) SOP. In kind it is functional. Conditions: 30 µM.
The target in assay [8] is Chromo domain-containing protein 1 (Saccharomyces cerevisiae (strain ATCC 204508 / S288c) (Baker's yeast)) (UniProt P32657). The experiment in a line: ScCHD-1 Enzyme Inhibition Assay. Also: in the data most compounds retested in dose-response had high values. Format: functional. Conditions: 30 µM.
Chromo domain-containing protein 1 (Saccharomyces cerevisiae (strain ATCC 204508 / S288c) (Baker's yeast)), sequence (P32657 whole entry, the tested form may be a part): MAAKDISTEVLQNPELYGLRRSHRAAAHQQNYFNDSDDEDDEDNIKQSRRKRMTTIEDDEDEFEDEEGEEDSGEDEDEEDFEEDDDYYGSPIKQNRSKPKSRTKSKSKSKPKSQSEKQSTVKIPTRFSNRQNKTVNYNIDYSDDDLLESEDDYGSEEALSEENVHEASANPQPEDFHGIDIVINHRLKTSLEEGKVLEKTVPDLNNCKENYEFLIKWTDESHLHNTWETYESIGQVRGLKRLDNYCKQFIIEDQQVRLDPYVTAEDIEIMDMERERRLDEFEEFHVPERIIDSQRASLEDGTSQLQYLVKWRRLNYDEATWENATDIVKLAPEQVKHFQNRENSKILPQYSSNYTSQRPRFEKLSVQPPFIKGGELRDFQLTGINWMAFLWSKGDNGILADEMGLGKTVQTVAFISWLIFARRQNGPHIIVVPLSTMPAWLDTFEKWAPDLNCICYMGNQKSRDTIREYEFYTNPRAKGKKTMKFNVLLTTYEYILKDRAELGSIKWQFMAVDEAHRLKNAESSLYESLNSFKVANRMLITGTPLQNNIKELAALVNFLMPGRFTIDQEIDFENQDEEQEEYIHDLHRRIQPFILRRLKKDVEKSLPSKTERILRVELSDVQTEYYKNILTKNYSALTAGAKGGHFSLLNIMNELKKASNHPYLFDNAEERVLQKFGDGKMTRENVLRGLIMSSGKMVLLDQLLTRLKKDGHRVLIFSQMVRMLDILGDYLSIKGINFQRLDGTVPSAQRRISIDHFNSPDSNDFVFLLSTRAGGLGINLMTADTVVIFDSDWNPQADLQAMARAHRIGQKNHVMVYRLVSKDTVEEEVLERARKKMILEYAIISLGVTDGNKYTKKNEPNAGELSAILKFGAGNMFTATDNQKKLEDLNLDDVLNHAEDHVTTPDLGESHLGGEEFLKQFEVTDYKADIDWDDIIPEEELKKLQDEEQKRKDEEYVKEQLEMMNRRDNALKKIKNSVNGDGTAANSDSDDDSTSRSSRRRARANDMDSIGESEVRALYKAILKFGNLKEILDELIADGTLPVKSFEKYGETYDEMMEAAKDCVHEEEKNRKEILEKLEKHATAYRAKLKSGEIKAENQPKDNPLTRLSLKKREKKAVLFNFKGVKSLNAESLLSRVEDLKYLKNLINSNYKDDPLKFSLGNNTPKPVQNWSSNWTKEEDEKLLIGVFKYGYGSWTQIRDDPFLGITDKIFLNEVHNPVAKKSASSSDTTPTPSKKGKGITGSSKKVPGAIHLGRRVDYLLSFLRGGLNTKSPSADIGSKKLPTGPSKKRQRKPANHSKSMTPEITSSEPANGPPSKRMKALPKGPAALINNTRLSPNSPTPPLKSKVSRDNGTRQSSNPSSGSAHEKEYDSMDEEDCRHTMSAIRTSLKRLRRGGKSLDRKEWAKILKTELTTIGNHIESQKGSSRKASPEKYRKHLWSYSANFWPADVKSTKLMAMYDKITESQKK

As for `CCn1cc(S(=O)(=O)N(C)Cc2c(Br)cnn2CC)c(C)n1`, the Percent Effect is 8.78% in [1]; 12% in assay [2]; -0.969% in assay [3]; -3.55% with Trypanosoma cruzi; 3.54% in [4]; 16.6% in assay [5]. The Percent Effect in the assay filed under Homo sapiens is 20.6%; in assay [6], 3.17%; in [7], 7.5%; in assay [8] it was -17.9%.

Regarding `O=C(NCCN1CCCCC1)c1ccoc1`, the Percent Effect was -6.92% in assay [1]; 7.79% in assay [2]; -0.674% in [3]; -7.28% with Trypanosoma cruzi; -2.66% in assay [4]; 4.21% in assay [5]. Moreover, the Percent Effect was 14.7% in the assay filed under Homo sapiens, -2.94% in [6], 0% in assay [7] and -4.75% in assay [8].

`COCC(=O)N1CCC2(CC1)CCN(Cc1ccccn1)C2=O`: the Percent Effect in [1] is -4.26%; in assay [2], -3.9%; in assay [3], -5.87%; in the assay with Trypanosoma cruzi, -2.24%; in [4], -3.64%; in assay [5], 1.5%. The Percent Effect in the assay listed under Homo sapiens is -7.24%; in assay [6], -2.63%; in assay [7], -5.13%; in assay [8] it was 0.829%.

With `O=C(NCCNC(=O)c1scnc1Cl)c1ccccc1`, the Percent Effect in assay [1] is -3.41%; in assay [2], 16%; in assay [3], 3.33%; with Trypanosoma cruzi it was 2.01%; in [4] it was -0.887%; in assay [5] it was 14.2%. Besides, the Percent Effect in the assay filed under Homo sapiens was 9.89%; in assay [6], 7.89%; in assay [7], 17.9%; in assay [8] it was -5%.

Regarding `CN1CCCC2(CCN(C(=O)CCn3cncn3)C2)C1=O` (stereo not given), the Percent Effect is -9.37% in assay [1]; 2.7% in assay [2]; 4.1% in assay [3]; 4.17% in the assay on Trypanosoma cruzi; 5.94% in assay [4]; 12% in assay [5]. The Percent Effect in the assay filed under Homo sapiens was -0.496%; in assay [6] it was 4.79%; in assay [7], 19.5%; in [8], -0.366%.

For `Cc1ccccc1-c1noc(CN2CCn3c(nnc3C3CC3)C2)n1`, the Percent Effect in assay [1] is -6.21%; in assay [2] it was -25.6%; in [3], -13.3%; in the assay on Trypanosoma cruzi it was -3.1%; in assay [4], -0.41%; in [5] it was 5.21%. Moreover, the Percent Effect in the assay filed under Homo sapiens was 15.8%; in assay [6], 0.478%; in assay [7], 1.21%; in [8], -7.86%.

Take `CN(C)C[C@H]1OC[C@@H]2CCN(S(=O)(=O)c3ccccc3)C[C@@H]21`: the Percent Effect was -7.48% in assay [1]; 3.9% in assay [2]; 9.94% in assay [3]; -4.58% in the assay with Trypanosoma cruzi; -5.26% in assay [4]; 7.33% in assay [5]. The Percent Effect is 5.69% in the assay listed under Homo sapiens, -2.63% in assay [6], -5.13% in assay [7] and -2.54% in assay [8].

As to `COCC(=O)N1CCC2(CC1)CC(CC(=O)NC1CC1)c1ccccc12` (stereo not given), the Percent Effect in [1] is -8.48%; in assay [2], -1.3%; in assay [3], 3.8%; in the assay with Trypanosoma cruzi, -1.66%; in assay [4], -6.88%; in [5], -0.0883%. Besides, the Percent Effect in the assay filed under Homo sapiens was -8.57%; in [6], -0.526%; in [7], 5.13%; in [8] it was -0.682%.

With `O=C(Cc1csc(-c2nnc[nH]2)n1)N1CCCC1Cn1cccn1` (stereo not given), the Percent Effect was -1.04% in [1]; 8% in [2]; 5.84% in assay [3]; -0.402% in the assay with Trypanosoma cruzi; -3.1% in assay [4]; 8.74% in assay [5]. The Percent Effect in the assay listed under Homo sapiens was -1.78%; in assay [6], 2.63%; in [7], 5.13%; in [8] it was -9.48%.

Consider `Cn1nc2c(cc1=O)CN(Cc1nnc(C3CC3)o1)CC2`, for which the Percent Effect in assay [1] was -3.12%; in assay [2], 51.3%; in assay [3], -13.6%; in the assay on Trypanosoma cruzi, -6.29%; in [4], 0.41%; in assay [5], 6.91%. The Percent Effect in the assay filed under Homo sapiens was 36.5%; in assay [6], -11%; in assay [7] it was -6.02%; in assay [8], -6.1%.

For the compound `Cc1nn(-c2ccccc2)cc1C(=O)N1CCCN2CCCC2C1` (stereo not given), the Percent Effect in [1] was -4.61%; in assay [2], 10.7%; in assay [3], 5.72%; in the assay with Trypanosoma cruzi it was -0.201%; in assay [4], 0.887%; in assay [5] it was 7.21%. For the same compound, the Percent Effect was 3.25% in the assay listed under Homo sapiens, 7.89% in assay [6], 12.8% in [7] and -14.7% in [8].

`COCC1CN(CC2CC2)Cc2nn(C)cc21` (stereo not given): the Percent Effect was -8.74% in [1]; -1.3% in assay [2]; -2.43% in [3]; -6.91% in the assay with Trypanosoma cruzi; 2.02% in assay [4]; 10.5% in [5]. The Percent Effect in the assay listed under Homo sapiens was 4.75%; in assay [6], 1.58%; in assay [7] it was -5.13%; in assay [8] it was -3.01%.
